# Measurements published in the supplement of paper PMC10503962.
# System: Trichuris muris adult worms
# Experiment: mean motility score (Paragon pixel variance) of adult worms (arbitrary units); higher = more motile worms, i.e. less anthelmintic effect; extreme values may be limits of the assay
# Conditions: 100 µM; 24 h
# How it was run: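 In 96-well plates, one adult Trichuris muris worm from infected NOD SCID mice went into each well with 100 μL RPMI-1640, antibiotics and drug at 100 μM (1% v/v DMSO). After 24 h at 37°C and 5% CO2, the plates were filmed on an automated phenotyping platform. Paragon pixel-variance analysis gave the motility score, which was averaged across replicate wells.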
row,SMILES,mean motility score
1,CS(=O)(=O)CCNCc1ccc(-c2ccc3ncnc(Nc4ccc(OCc5cccc(F)c5)c(Cl)c4)c3c2)o1 [lapatinib],999
2,C[C@]12CC[C@@H]3c4ccc(O)cc4CC[C@H]3[C@@H]1CCC2=O [estrone],2280
3,CCCCC1=NC2(CCCC2)C(=O)N1Cc1ccc(-c2ccccc2-c2nn[nH]n2)cc1 [irbesartan],2360
4,CCOc1ccc2ccccc2c1C(=O)N[C@@H]1C(=O)N2[C@@H]1SC(C)(C)[C@@H]2C(=O)[O-].O.[Na+] [nafcillin sodium monohydrate],3570
5,CCOC(=O)[C@H](CCc1ccccc1)N[C@@H](C)C(=O)N1[C@H](C(=O)O)C[C@@H]2CCC[C@@H]21 [ramipril],3060
6,COc1cc(C(C)=O)ccc1OCCCN1CCC(c2noc3cc(F)ccc23)CC1 [iloperidone],1950
7,O=C(O)CNC(=O)c1ccccc1I [iodohippurate],3580
8,O=C(O)/C=C/C(=O)O.OCCOCCN1CCN(C2=Nc3ccccc3Sc3ccccc32)CC1.OCCOCCN1CCN(C2=Nc3ccccc3Sc3ccccc32)CC1 [quetiapine fumarate],3120
9,CN(C)CCC=C1c2ccccc2CCc2ccccc21.Cl [amitriptyline hydrochloride],0
10,CN1CCCN=C1COC(=O)C(O)(c1ccccc1)C1CCCCC1.Cl (stereo not drawn) [oxyphencyclimine hydrochloride],3070
11,Cc1ccc(S(=O)(=O)NC(=O)NN2CCCCCC2)cc1 [tolazamide],4090
12,COC(=O)C1=C(C)NC(C)=C(C(=O)OC)C1c1ccccc1[N+](=O)[O-] [nifedipine],1260
13,C=C(c1ccc(C(=O)O)cc1)c1cc2c(cc1C)C(C)(C)CCC2(C)C [bexarotene],750
14,COc1ccc(CCN(C)CCCC(C#N)(c2ccc(OC)c(OC)c2)C(C)C)cc1OC (stereo not drawn) [verapamil],3440
15,CN(C)CC/C=C1/c2ccccc2Sc2ccc(Cl)cc21 [chlorprothixene],5
16,COc1nc(C)nc(Cl)c1NC1=NCCN1 [moxonidine],3500
17,CCN(CC)CCNC(=O)c1c(C)[nH]c(/C=C2\C(=O)Nc3ccc(F)cc32)c1C [sunitinib],531
18,CCN(CC)CCOc1ccc2nc(N(C)C)sc2c1.Cl.Cl [diamthazole dihydrochloride],4190
19,CCOc1ccccc1OCCN[C@H](C)Cc1ccc(OC)c(S(N)(=O)=O)c1.Cl [tamsulosin hydrochloride],2890

row,SMILES,mean motility score
1,Cc1[nH]c(/C=C2\C(=O)Nc3ccccc32)c(C)c1CCC(=O)O [orantinib],3560
2,CSc1ccc(C(=O)c2nc(O)[nH]c2C)cc1 [enoximone],1970
3,CC(=O)O[C@]1(C(C)=O)CC[C@H]2[C@@H]3C=C(Cl)C4=CC(=O)CC[C@]4(C)[C@H]3CC[C@@]21C [chlormadinone acetate],2750
4,OCC(S)CS (stereo not drawn) [dimercaprol],1550
5,CCN1CCCC1CNC(=O)c1cc(S(N)(=O)=O)ccc1OC (stereo not drawn) [sulpiride],2290
6,N#CC[C@H](C1CCCC1)n1cc(-c2ncnc3[nH]ccc23)cn1 [ruxolitinib],3070
7,COc1cc2nc(N(C)CCCNC(=O)C3CCCO3)nc(N)c2cc1OC (stereo not drawn) [alfuzosin],2420
8,Cn1cnc2c1c(=O)[nH]c(=O)n2C [theobromine],859
9,COc1c(C)c2c(c(O)c1C/C=C(\C)CCC(=O)O)C(=O)OC2 [mycophenolic acid],2100
10,CCOc1cc2ncc(C#N)c(Nc3ccc(OCc4ccccn4)c(Cl)c3)c2cc1NC(=O)/C=C/CN(C)C [neratinib],1890
11,CCN1CC(CCN2CCOCC2)C(c2ccccc2)(c2ccccc2)C1=O.Cl (stereo not drawn) [doxapram hydrochloride],1820
12,CCOc1cc(CC(=O)N[C@@H](CC(C)C)c2ccccc2N2CCCCC2)ccc1C(=O)O [repaglinide],268
13,NC(=O)CC[C@H](N)C(=O)O [glutamine],3380
14,CNC(=O)c1cc(Oc2ccc(NC(=O)Nc3ccc(Cl)c(C(F)(F)F)c3)cc2)ccn1 [sorafenib],781
15,Clc1ccc(COC(Cn2ccnc2)c2ccc(Cl)cc2Cl)c(Cl)c1 (stereo not drawn) [miconazole],122
16,COc1c2ccoc2cc2oc(=O)ccc12 [bergapten],3090
17,COC1=C(OC)C(=O)C(CCCCCCCCCCO)=C(C)C1=O [idebenone],1370
18,CCn1cc(C(=O)O)c(=O)c2cc(F)c(N3CCNC(C)C3)c(F)c21 (stereo not drawn) [lomefloxacin],3840
19,CC(C)N=c1cc2n(-c3ccc(Cl)cc3)c3ccccc3nc-2cc1Nc1ccc(Cl)cc1 [clofazimine],3290
